Laboratory results published in PubChem BioAssay (NCI).
The panel holds about 79,000 compounds, 15% with a hit somewhere; the sample as a whole holds those more often. Activity calls are given as the source filed them. Rule as the data show it: active = growth inhibition above about 70%; inactive = the rest.

Tests used:
[1] = NCI Yeast Anticancer Drug Screen. Data for the rad52 strain (AID 147);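 also: 0% = growth of vehicle-treated control cultures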; conditions: S. cerevisiae rad52 mutant growth inhibition, hits give high values
In short: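 Vehicle-treated cultures served as the reference for growth inhibition of compound-exposed yeast bearing a DNA repair mutation.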

[2] = NCI Yeast Anticancer Drug Screen. Data for the wt1 strain (AID 149);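 also: 0% = growth of vehicle-treated wt1 cultures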; conditions: S. cerevisiae wt1 strain (SPY 50644) growth inhibition, hits give high values
In short: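 The wt1 strain was treated with compounds, and growth was compared with vehicle-treated cultures to give inhibition.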

[3] = NCI Yeast Anticancer Drug Screen. Data for the rad50EPP+ strain (AID 151);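 also: 0% = growth of vehicle-treated control cultures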; conditions: S. cerevisiae rad50 mutant strain, hits give high values
In short: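 In this screen, rad50EPP+ yeast were exposed to compounds. Growth inhibition was scored against vehicle-treated controls.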

[4] = NCI Yeast Anticancer Drug Screen. Data for the mgt1 strain (AID 153); conditions: S. cerevisiae mgt1 mutant growth inhibition, hits give high values
In short: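 mgt1 strain exposed; growth vs vehicle control recorded as inhibition.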

[5] = NCI Yeast Anticancer Drug Screen. Data for the rad50 strain (AID 155);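 also: 0% = growth of vehicle-only cultures of the same strain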; conditions: S. cerevisiae rad50 strain growth inhibition, hits give high values
In short: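 Cells are treated with compound, grown, and their growth is then scored against vehicle-only cultures of the same repair-deficient yeast strain.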

[6] = NCI Yeast Anticancer Drug Screen. Data for the mec2-1 strain (AID 157); conditions: S. cerevisiae mec2-1 strain, hits give high values
In short: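 Vehicle-treated cultures served as reference for growth inhibition of compound-exposed mec2-1 yeast.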

[7] = NCI Yeast Anticancer Drug Screen. Data for the rad14 strain (AID 159);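 also: 0% = growth of vehicle-treated control cultures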; conditions: S. cerevisiae rad14 strain growth inhibition, hits give high values
In short: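 Readout: yeast growth inhibition, referenced to vehicle-only cultures. Strain bears a defined alteration in DNA damage repair.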

[8] = NCI Yeast Anticancer Drug Screen. Data for the sgs1 mgt1 strain (AID 161);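 also: 0% = growth of cultures given vehicle only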; conditions: S. cerevisiae sgs1 mgt1 strain, hits give high values
In short: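 Inhibition of yeast growth, normalised to vehicle-treated controls, is reported for a strain bearing genetic alterations in DNA damage repair.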

[9] = NCI Yeast Anticancer Drug Screen. Data for the CLN2oe strain (AID 163);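 also: 0% = growth of vehicle-only control cultures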; conditions: S. cerevisiae CLN2oe strain, hits give high values
In short: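 Inhibition relative to vehicle-treated yeast is reported. Cells: strain with genetic alteration in cell-cycle control, grown with compound.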

[10] = NCI Yeast Anticancer Drug Screen. Data for the cln2 rad14 strain (AID 165);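 also: 0% = growth equal to vehicle treated cultures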; conditions: S. cerevisiae cln2 rad14 strain, hits give high values
In short: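 Each compound was tested on cln2 rad14 yeast. Inhibition of growth was calculated against vehicle-exposed controls.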

[11] = NCI Yeast Anticancer Drug Screen. Data for the bub3 strain (AID 167); conditions: S. cerevisiae bub3 mutant strain, hits give high values
In short: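 Part of a panel of yeast mutants defective in DNA damage repair or cell cycle regulation. Each strain is grown with compound, and inhibition is calculated relative to solvent-treated cultures.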

[12] = NCI Yeast Anticancer Drug Screen. Data for the wt2 strain (AID 169);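 also: 0% = growth of vehicle-treated yeast cultures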; conditions: S. cerevisiae wt2 strain growth inhibition, hits give high values
In short: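 Inhibition of yeast growth was determined after compound treatment, normalised to controls receiving only vehicle.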

[13] = NCI Yeast Anticancer Drug Screen. Data for the mlh1 strain (AID 171);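 also: 0% = growth of vehicle-treated control cultures of the same strain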; conditions: S. cerevisiae mlh1 strain growth inhibition, hits give high values
In short: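 Vehicle-normalised growth inhibition of a repair- or checkpoint-altered yeast strain following compound treatment.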

[14] = NCI Yeast Anticancer Drug Screen. Data for the sgs1 strain (AID 173);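 also: 0% = growth of vehicle-only control cultures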; conditions: S. cerevisiae sgs1 mutant, hits give high values
In short: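 Screen format: yeast with repair or checkpoint alterations, compound exposure, growth read relative to vehicle.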

[15] = NCI Yeast Anticancer Drug Screen. Data for the mlh1 rad18 strain (AID 175); conditions: S. cerevisiae mlh1 rad18 strain growth inhibition, hits give high values
In short: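 Vehicle-treated cultures served as the reference for growth inhibition in a yeast strain carrying DNA damage repair alterations exposed to each compound.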

[16] = NCI Yeast Anticancer Drug Screen. Data for the rad18 strain (AID 177); conditions: S. cerevisiae rad18 mutant growth inhibition, hits give high values
In short: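 Test articles were incubated with altered yeast defective in DNA damage repair. Results are given as inhibition of growth versus vehicle.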

[17] = at 5.0 µM (retest, dose inferred, filed as 0.5)
[18] = at 50.0 µM (retest, dose inferred, filed as 5.0)

Measured: growth inhibition

Cn1ncc2cc3c(Nc4ccc(Cl)cc4)cccc3nc21
active: [1]; at 100.0 µM 96% | [5]; [18] 83% | [5]; at 100.0 µM 95%
inactive: [1]; at 1.2 µM 2% | [1]; at 3.7 µM 2% | [1]; at 11.0 µM 6% | [1]; at 33.0 µM 39% | [2]; at 1.2 µM 0% | [2]; at 3.7 µM -2% | [2]; at 11.0 µM -2% | [2]; at 33.0 µM 0% | [2]; at 100.0 µM 12% | [3]; at 1.2 µM 0% | [3]; at 3.7 µM 1% | [3]; at 11.0 µM 2% | [3]; at 33.0 µM 7% | [3]; at 100.0 µM 36% | [4]; at 1.2 µM -1% | [4]; at 3.7 µM 0% | [4]; at 11.0 µM -4% | [4]; at 33.0 µM -3% | [4]; at 100.0 µM 9% | [5]; at 1.2 µM 2% | [5]; at 3.7 µM 5% | [5]; [17] 25% | [5]; at 11.0 µM 10% | [5]; at 33.0 µM 42% | [5]; at 50.0 µM 59.9% | [6]; at 1.2 µM -5% | [6]; at 3.7 µM -7% | [6]; [17] 0% | [6]; at 11.0 µM -3% | [6]; at 33.0 µM -4% | [6]; [18] 5% | [6]; at 50.0 µM 8.6% | [6]; at 100.0 µM 6% | [7]; at 1.2 µM -2% | [7]; at 3.7 µM -2% | [7]; at 11.0 µM -3% | [7]; at 33.0 µM -3% | [7]; at 100.0 µM 29% | [8]; [17] -1% | [8]; [18] -2% | [8]; at 50.0 µM -10.4% | [9]; at 1.2 µM -5% | [9]; at 3.7 µM -4% | [9]; at 11.0 µM -5% | [9]; at 33.0 µM -3% | [9]; at 100.0 µM -6% | [10]; [17] -11% | [10]; [18] 1% | [10]; at 50.0 µM -6% | [11]; at 1.2 µM -3% | [11]; at 3.7 µM -5% | [11]; [17] -7% | [11]; at 11.0 µM -7% | [11]; at 33.0 µM -11% | [11]; [18] 1% | [11]; at 50.0 µM 44.6% | [11]; at 100.0 µM -7% | [12]; at 1.2 µM -1% | [12]; at 3.7 µM -2% | [12]; at 11.0 µM -2% | [12]; at 33.0 µM -2% | [12]; at 100.0 µM 20% | [13]; at 1.2 µM 0% | [13]; at 3.7 µM -4% | [13]; at 11.0 µM -2% | [13]; at 33.0 µM -2% | [13]; at 100.0 µM 26% | [14]; at 1.2 µM -2% | [14]; at 3.7 µM -2% | [14]; at 11.0 µM -3% | [14]; at 33.0 µM 0% | [14]; at 100.0 µM 42% | [15]; [17] -2% | [15]; [18] 7% | [15]; at 50.0 µM 2.05% | [16]; at 1.2 µM -2% | [16]; at 3.7 µM -4% | [16]; at 11.0 µM -3% | [16]; at 33.0 µM -2% | [16]; at 100.0 µM 52%

COc1ccc(C(C#N)=C2C=CC(=NO)C=C2)cc1
active: [1]; at 11.0 µM 89% | [1]; at 33.0 µM 96% | [1]; at 100.0 µM 96% | [2]; at 33.0 µM 96% | [2]; at 100.0 µM 97% | [3]; at 3.7 µM 70% | [3]; at 11.0 µM 90% | [3]; at 33.0 µM 93% | [3]; at 100.0 µM 93% | [4]; at 11.0 µM 88% | [4]; at 33.0 µM 97% | [4]; at 100.0 µM 91% | [5]; at 11.0 µM 81% | [5]; at 33.0 µM 96% | [5]; at 100.0 µM 95% | [6]; at 11.0 µM 96% | [6]; at 33.0 µM 97% | [6]; at 50.0 µM 88.2% | [6]; at 100.0 µM 98% | [7]; at 11.0 µM 83% | [7]; at 33.0 µM 96% | [7]; at 100.0 µM 82% | [8]; [18] 79% | [8]; at 50.0 µM 87.7% | [11]; [18] 82% | [11]; at 50.0 µM 85.8% | [11]; at 100.0 µM 72% | [12]; at 11.0 µM 84% | [12]; at 33.0 µM 99% | [12]; at 100.0 µM 99% | [13]; at 33.0 µM 97% | [13]; at 100.0 µM 95% | [14]; at 11.0 µM 87% | [14]; at 33.0 µM 99% | [14]; at 100.0 µM 98% | [15]; [18] 85% | [15]; at 50.0 µM 91.5% | [16]; at 11.0 µM 90% | [16]; at 33.0 µM 97% | [16]; at 100.0 µM 96%
inactive: [1]; at 1.2 µM 11% | [1]; at 3.7 µM 34% | [2]; at 1.2 µM -1% | [2]; at 3.7 µM -2% | [2]; at 11.0 µM 14% | [3]; at 1.2 µM 42% | [4]; at 1.2 µM 0% | [4]; at 3.7 µM 18% | [5]; at 1.2 µM 18% | [5]; at 3.7 µM 38% | [5]; [17] 23% | [5]; [18] 62% | [5]; at 50.0 µM 65.4% | [6]; at 1.2 µM 1% | [6]; at 3.7 µM 16% | [6]; [17] -2% | [6]; [18] 25% | [7]; at 1.2 µM 13% | [7]; at 3.7 µM 19% | [8]; [17] 51% | [9]; at 1.2 µM 7% | [9]; at 3.7 µM 11% | [9]; at 11.0 µM 58% | [9]; at 33.0 µM 55% | [9]; at 100.0 µM 68% | [10]; [17] 17% | [10]; [18] 41% | [10]; at 50.0 µM 60.3% | [11]; at 1.2 µM -1% | [11]; at 3.7 µM 7% | [11]; [17] 24% | [11]; at 11.0 µM 22% | [11]; at 33.0 µM 42% | [12]; at 1.2 µM -9% | [12]; at 3.7 µM 42% | [13]; at 1.2 µM 8% | [13]; at 3.7 µM 29% | [13]; at 11.0 µM 66% | [14]; at 1.2 µM 5% | [14]; at 3.7 µM 32% | [15]; [17] 48% | [16]; at 1.2 µM 11% | [16]; at 3.7 µM 38%
